Where “and” joins values, the source holds several entries; their conditions need not be identical. Equal values may be shown once. The whole screen tested about 5,500 compounds, of which about 2,000 (36%) were called active. About 18% were inconclusive and are not listed. No stated cut-off is given here; in the data, active means normalized growth mostly below about 0.91 (no sharp cut-off); inconclusive means no clear call, values can overlap the other calls; inactive means mostly above about 0.92. The list shows a part of the results.
Experiment: chemical genetic growth profiling, strain panel (AID 1159580);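 further: tested at 20 µM; growth read once vehicle control cultures reached saturation at 30 °C; 1 = growth at the plate median or of vehicle wells; lower values mean less growth of the strain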
Details: S. cerevisiae deletion strains, growth OD

Measured: normalized growth

CCC(C)C(=O)OC1[C@@H]2CC3=C4CC(=O)O[C@@H](c5ccoc5)[C@]4(C)CCC3[C@@](C)(C2=O)[C@@H](CC(=O)OC)C1(C)C (stereo not given in full)
inactive: locus YAL021C, strain ccr4, hits give low values 1.02 | locus YAL026C, strain drs2, hits give low values 1.01 | locus YAL030W, strain snc1, hits give low values 1.01 | locus YBL061C, strain skt5, hits give low values 1.01 | locus YBR009C, strain hhf1, hits give low values 1.01 | locus YBR021W, strain FUR4, hits give low values 1 | locus YBR023C, strain chs3, hits give low values 1 | locus YBR171W, strain sec66, hits give low values 1.01 | locus YBR229C, strain ROT2, hits give low values 0.999 | locus YBR231C, strain swc5, hits give low values 1.01 | locus YBR279W, strain paf1, hits give low values 1.01 | locus YCL011C, strain gbp2, hits give low values 1.01 | locus YCL016C, strain dcc1, hits give low values 1.01 | locus YCL029C, strain bik1, hits give low values 1 | locus YCL061C, strain MRC1, hits give low values 1 | locus YCL069W, strain vba3, hits give low values 1.02 | locus YCR088W, strain abp1, hits give low values 1 | locus YDL005C, strain med2, hits give low values 1 | locus YDL035C, strain GPR1, hits give low values 0.987 | locus YDL040C, strain nat1, hits give low values 0.991 | locus YDL074C, strain BRE1, hits give low values 1.01 | locus YDL101C, strain DUN1, hits give low values 1.02 | locus YDL185W, strain tfp1, hits give low values 1.01 | locus YDL192W, strain arf1, hits give low values 0.994 | locus YDR001C, strain nth1, hits give low values 1 | locus YDR069C, strain doa4, hits give low values 0.992 | locus YDR101C, strain arx1, hits give low values 0.991 | locus YDR137W, strain rgp1, hits give low values 0.961 | locus YDR159W, strain sac3, hits give low values 0.998 | locus YDR162C, strain NBP2, hits give low values 0.995 | locus YDR195W, strain ref2 0.987 | locus YDR297W, strain sur2, hits give low values 1.01 | locus YDR318W, strain mcm21, hits give low values 1 | locus YDR334W, strain swr1, hits give low values 1 | locus YDR335W, strain msn5, hits give low values 1.01 | locus YDR388W, hits give low values 1.01 | locus YDR392W, strain spt3, hits give low values 0.979 | locus YDR502C, strain sam2, hits give low values 1.02 | locus YEL003W, strain gim4, hits give low values 1.01 | locus YEL037C, strain rad23, hits give low values 1.01 | locus YEL061C, strain CIN8 (second series), hits give low values 1.01 | locus YER015W, strain faa2, hits give low values 0.999 | locus YER016W, strain bim1, hits give low values 0.999 | locus YER110C, hits give low values 1.02 | locus YER111C, strain swi4, hits give low values 0.99 | locus YER155C, strain BEM2 (second series), hits give low values 1.01 | locus YER155C, strain BEM2, hits give low values 1.01 | locus YER167W, strain BCK2, hits give low values 1 | locus YFR010W, strain ubp6, hits give low values 1.02 | locus YGL078C, strain dbp3, hits give low values 1.02 | locus YGL086W, strain mad1, hits give low values 1 | locus YGL167C, strain pmr1, hits give low values 1.01 | locus YGL173C, strain kem1, hits give low values 1 | locus YGL227W, strain vid30, hits give low values 0.999 | locus YGL240W, strain doc1, hits give low values 0.989 | locus YGL248W, strain PDE1, hits give low values 1.01 | locus YGL253W, strain hxk2, hits give low values 1.03 | locus YGR078C, strain PAC10, hits give low values 1.02 | locus YGR135W, strain pre9, hits give low values 1.04 | locus YGR229C, strain SMI1, hits give low values 0.982 | locus YGR252W, strain gcn5, hits give low values 1.02 | locus YHR013C, strain ard1, hits give low values 1.01 | locus YHR027C, strain rpn1, hits give low values 0.994 | locus YHR030C, strain SLT2, hits give low values 0.959 | locus YHR079C, strain IRE1 (second series), hits give low values 1.01 | locus YHR079C, strain IRE1, hits give low values 0.95 | locus YHR094C, strain hxt1, hits give low values 1 | locus YHR129C, strain ARP1, hits give low values 1.01 | locus YHR142W, strain chs7, hits give low values 1.04 | locus YHR200W, strain rpn10, hits give low values 1 | locus YIL066C, strain RNR3, hits give low values 0.998 | locus YIL073C, strain SPO22, hits give low values 1.06 | locus YIL125W, strain kgd1, hits give low values 0.998 | locus YIR030C, strain dcg1, hits give low values 1 | locus YJL092W, strain hpr5, hits give low values 1 | locus YJL095W, strain BCK1 (second series), hits give low values 1 | locus YJL095W, strain BCK1, hits give low values 1.04 and 0.958 | locus YJL115W, strain asf1, hits give low values 1 | locus YJL129C, strain trk1, hits give low values 1.01 | locus YJL134W, strain LCB3, hits give low values 1 | locus YJL154C, strain vps35, hits give low values 1 | locus YJL164C, strain tpk1, hits give low values 1.02 | locus YJL166W, strain qcr8, hits give low values 1.01 | locus YJL168C, strain set2, hits give low values 1.01 | locus YJL187C, strain SWE1 (second series), hits give low values 1.03

From PubChem BioAssay AID1159580 (chemical genetic matrix, 2015)
